Compound activity deposited in PubChem by several laboratories.
Hits are enriched below; roughly 1.5% of the tested compounds scored in any of these assays.
Rin1-Abl PPI inh = blocks binding of human Rin1 to Abl. P00519+Q13671. TR-FRET Rin1/Abl binding, biochemical. inhibition, % at 7.35 µM. 0.4% of 360,000 active; in the data active = inhibition above about 5%, passing the limit was not always enough
Target sequence (P00519 whole entry, looked up): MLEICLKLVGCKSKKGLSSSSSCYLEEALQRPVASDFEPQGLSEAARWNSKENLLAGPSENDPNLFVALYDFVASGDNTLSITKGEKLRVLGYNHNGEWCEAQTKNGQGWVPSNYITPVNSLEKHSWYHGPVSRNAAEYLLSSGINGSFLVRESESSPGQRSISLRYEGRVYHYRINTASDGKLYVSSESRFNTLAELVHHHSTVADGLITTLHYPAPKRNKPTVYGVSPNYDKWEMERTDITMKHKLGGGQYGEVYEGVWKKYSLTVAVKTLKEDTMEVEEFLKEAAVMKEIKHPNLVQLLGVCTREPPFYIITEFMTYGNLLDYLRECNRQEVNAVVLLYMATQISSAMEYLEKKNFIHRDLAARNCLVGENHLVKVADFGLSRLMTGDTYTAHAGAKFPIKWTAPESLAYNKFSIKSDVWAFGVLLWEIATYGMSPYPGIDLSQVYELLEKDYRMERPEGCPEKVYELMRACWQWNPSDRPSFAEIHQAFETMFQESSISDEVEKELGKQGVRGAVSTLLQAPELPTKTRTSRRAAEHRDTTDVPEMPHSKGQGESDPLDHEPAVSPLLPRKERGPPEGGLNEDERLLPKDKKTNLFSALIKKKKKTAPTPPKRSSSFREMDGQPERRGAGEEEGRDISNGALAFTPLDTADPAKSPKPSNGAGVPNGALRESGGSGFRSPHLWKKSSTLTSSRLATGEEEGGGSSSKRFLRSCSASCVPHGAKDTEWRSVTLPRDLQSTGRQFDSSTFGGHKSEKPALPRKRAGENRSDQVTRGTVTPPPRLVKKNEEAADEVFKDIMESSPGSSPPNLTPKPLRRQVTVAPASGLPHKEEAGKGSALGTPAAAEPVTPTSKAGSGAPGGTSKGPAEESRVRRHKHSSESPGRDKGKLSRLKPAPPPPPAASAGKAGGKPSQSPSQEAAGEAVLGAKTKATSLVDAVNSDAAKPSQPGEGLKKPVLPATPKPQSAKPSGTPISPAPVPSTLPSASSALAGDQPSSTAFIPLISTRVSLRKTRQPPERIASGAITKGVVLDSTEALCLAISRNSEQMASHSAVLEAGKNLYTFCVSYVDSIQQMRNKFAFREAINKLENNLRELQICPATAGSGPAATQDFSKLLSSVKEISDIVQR
Target sequence (Q13671 whole entry, looked up): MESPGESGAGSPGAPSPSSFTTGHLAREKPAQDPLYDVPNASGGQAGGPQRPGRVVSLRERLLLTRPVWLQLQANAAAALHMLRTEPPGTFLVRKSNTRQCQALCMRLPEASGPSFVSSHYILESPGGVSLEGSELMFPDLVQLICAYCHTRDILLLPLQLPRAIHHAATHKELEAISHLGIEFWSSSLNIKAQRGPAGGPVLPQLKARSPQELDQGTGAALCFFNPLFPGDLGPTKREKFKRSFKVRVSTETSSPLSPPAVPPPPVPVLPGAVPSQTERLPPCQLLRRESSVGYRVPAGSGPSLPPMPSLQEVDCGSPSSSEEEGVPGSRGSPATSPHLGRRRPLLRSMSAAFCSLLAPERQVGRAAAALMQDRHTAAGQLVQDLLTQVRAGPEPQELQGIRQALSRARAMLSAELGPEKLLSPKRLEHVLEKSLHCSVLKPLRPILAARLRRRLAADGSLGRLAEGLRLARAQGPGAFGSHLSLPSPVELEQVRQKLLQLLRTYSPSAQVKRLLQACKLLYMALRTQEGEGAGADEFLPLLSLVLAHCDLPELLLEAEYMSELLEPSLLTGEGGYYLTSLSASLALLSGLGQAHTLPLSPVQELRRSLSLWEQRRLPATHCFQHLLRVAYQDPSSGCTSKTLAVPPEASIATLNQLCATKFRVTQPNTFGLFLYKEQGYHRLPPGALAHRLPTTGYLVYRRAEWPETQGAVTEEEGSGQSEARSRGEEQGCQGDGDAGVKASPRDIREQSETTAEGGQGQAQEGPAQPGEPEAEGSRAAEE
ARNT-TACC3 inh = disruptors of human ARNT/TACC3 interaction; Q9Y6A5; AlphaScreen His-ARNT PAS-B/GST-TACC3 binding, luminescence; TACC3 fragment carries E629A point mutation; inhibition, % at 9.99 µM; 0.66% of 390,000 active;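 active = mean inhibition of replicates at least 50% and at least half of replicates each reaching 50%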;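 note: 0% = complete ARNT plus TACC3 wells and 100% = ARNT alone without TACC3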
sPLA2-III inh = Blocks human group III sPLA2 activity; Q9NZ20; QFRET BODIPY PC-A2 liposome hydrolysis, fluorescence; inhibition, % at 12.2 µM; 0.56% of 370,000 active;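 active = inhibition above mean plus 3 SD of compounds lying within the high and low control bounds, cut at about 19% in these data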;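 note: 0% = median of test compound wells and 100% = no enzyme DMSO wells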
AI-2 QS modul = Vibrio harveyi AI-2 quorum sensing modulation; Vibrio harveyi JMH597 AI-2 luminescence/OD600 ratio, 9 h; hits give low values; strain lacks LuxN and CqsS sensors; 0 = neutral-control median; activity change, % at 7.5 µM; 0.4% of 300,000 active; AID 2094; in the data active = activity change below about -75%, passing the limit was not always enough;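 note: luminescence divided by OD600 gain over 9 h not by final OD600 alone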
Rin1-Abl confirm = confirmation of inhibitors of human Rin1-Abl interaction; TR-FRET Rin1-Abl binding, purified proteins; 49% of 1,300 active; shares compounds with Rin1-Abl PPI inh; inhibition, % at 7.35 µM
GFP quench = quenches GFP fluorescence, counter-screen for Rin1-Abl inhibitors | inhibitors/quenchers counterscreen | shares compounds with Rin1-Abl PPI inh | 8.5% of 1,300 active | inhibition, % at 6.75 µM;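 note: ABL1-eGFP fusion protein alone without its partner RIN1-SBP; 0% = protein with vehicle and 100% = wells lacking protein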
GFP quench dose = quenches GFP in dose response, Rin1-Abl counter-screen; 230 tested, under 10 active; GFP fluorescence interference/quenching counterscreen; shares compounds with Rin1-Abl PPI inh; IC50, µM; AID 602182; call rule not given here;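 note: ABL1-eGFP fusion protein alone without its RIN1 binding partner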
Numbers without * were called inactive; x = not tested or not shown. Cut-off read from the data, not from the text of the source, unless noted: active = inhibition above about 6.5%; inactive = the rest.

SMILES | Rin1-Abl PPI inh | ARNT-TACC3 inh | sPLA2-III inh | AI-2 QS modul | Rin1-Abl confirm | GFP quench | others
CCNC(=O)C[C@@H]1CC[C@H]2[C@@H](COC[C@@H](O)CN2C(=O)CC)O1 | x | 10.1 | x | x | x | x
O=C1c2ccccc2C(=O)N1/N=C/c1ccc(O)c(O)c1 | 11.1* | -10.3 | -1.7 | 31.0 | -2.6 | 6.3
O=C(NCc1cccnc1)C1CCN(S(=O)(=O)c2cccnc2)CC1 | 3.6 | -18.7 | -0.4 | -3.5 | x | x
O=C1/C(=C/C=C/c2ccco2)SC(=S)N1NS(=O)(=O)c1ccccc1 | 12.5* | x | -15.2 | x | 4.6 | 25.7*
COCCN(CCOC)C(=O)CSc1ccc(S(=O)(=O)N2CCN(C)CC2)cn1 | 12.0* | -3.9 | 9.0 | x | 25.5* | 0.8 | GFP quench dose=>67.5
Nc1c(C(=O)NCc2ccc3c(c2)OCO3)nnn1Cc1cccc(F)c1 | 8.4* | 0.7 | -7.7 | 17.1 | 10.4* | -1.9
COc1ccc(NC(=O)N[C@H]2C=C[C@@H](CC(=O)NC3CCCCC3)O[C@H]2CO)cc1 | x | 2.8 | x | x | x | x
Cc1ccc(CC(=O)N2CCC(c3nc4c(nnn4Cc4ccccc4)c(=O)[nH]3)CC2)cc1 | 8.8* | 5.8 | -12.2 | 21.4 | 7.1* | -1.1
CCOC(=O)CCCCCC(=O)Nc1ccc2c(c1)C(=O)N([C@H](C)CO)C[C@@H](C)[C@@H](CN(C)C(=O)CCC(F)(F)F)OCCCC[C@H](C)O2 | 50.5* | x | -7.5 | x | 54.6* | -0.3 | GFP quench dose=>67.6
Nc1nc(NC2CCCC2)cc(=O)[nH]1 | 18.4* | -1.2 | -2.0 | x | 24.2* | 0.6 | GFP quench dose=>67.6
O=C1CCCC2=C1C1(O)C(=O)c3ccccc3C1(O)O2 (stereo not drawn) | 19.3* | 33.3 | -1.1 | 39.1 | 9.1* | -1.7
C#Cc1ccc([C@H]2C=C(C(=O)NCc3nc4ccccc4[nH]3)O[C@@H](OCCCCO)C2)cc1 | x | 6.7 | x | x | x | x
Cn1c(=O)c2c(ncn2CC(=O)OCC(=O)Nc2ccccc2Cl)n(C)c1=O | 1.7 | -19.6 | 2.8 | 24.7 | x | x
CC1OC(Oc2c(-c3cc(O)c(O)c(O)c3)oc3cc(O)cc(O)c3c2=O)C(O)C(O)C1O (stereo not drawn) | 42.3* | 34.2 | 1.8 | 16.2 | 45.0* | 14.9*
C[C@@H]1CCCCO[C@@H](CN(C)C(=O)Nc2ccccc2)[C@H](C)CN([C@H](C)CO)C(=O)c2cc(NC(=O)CCCN(C)C)ccc2O1 | x | -2.3 | x | x | x | x
CCCS(=O)(=O)c1ccc(COC(=O)c2ccc(NC(C)=O)cc2)cc1 | 4.0 | -6.6 | -3.2 | -37.7 | x | x
COc1ccc(C2c3c(nc[nH]c3=O)Oc3nc[nH]c(=O)c32)cc1 | 50.4* | 3.6 | x | 19.2 | 63.9* | -1.6 | GFP quench dose=>67.5
C[C@@H]1CN([C@@H](C)CO)C(=O)c2cc(NS(C)(=O)=O)ccc2O[C@@H]1CN(C)Cc1ccccc1 | x | -6.0 | x | x | x | x
COCCn1c(SCC(=O)Nc2ccc3c(c2)OCCO3)nc2ccccc2c1=O | 7.0* | x | 13.1 | x | -1.1 | -0.8
CCN(CC)c1nc2c3c(nc4c(c3c1C#N)CC(=O)N4c1ccc(Cl)cc1)NC(C)=N2 | 15.3* | -2.9 | 2.9 | 25.1 | 14.3* | 2.9
O=C(Nc1ccccc1N1CCN(C(=O)c2ccc(Cl)cc2)CC1)c1cccnc1 | 17.5* | 0.7 | -4.0 | 19.3 | 22.5* | 0.9 | GFP quench dose=>67.5
O=C(Cn1cc(COc2ccccc2[N+](=O)[O-])nn1)c1ccc(O)cc1 | 7.7* | -4.1 | -34.0 | x | -1.4 | 1.6
O=C(c1ccc2ccccc2c1)C1CCCN(C(=O)c2cccnc2)C1 (stereo not drawn) | 6.9* | -0.5 | 3.9 | 19.5 | -4.9 | 0.1
O=C(NC1CCCCC1)c1ccc2ccccc2c1O | -9.1 | x | 7.2 | x | x | x
CN(C)c1cc[n+](CC(=O)Nc2cccc([N+](=O)[O-])c2)cc1 | -3.0 | -10.9 | 9.8 | -43.7 | x | x
SMILES | Rin1-Abl PPI inh | ARNT-TACC3 inh | sPLA2-III inh | AI-2 QS modul | Rin1-Abl confirm | GFP quench | others
O=C(Cc1ccncc1)NCC[C@H]1CC[C@H](NC(=O)Nc2ccc(Cl)cc2)[C@@H](CO)O1 | x | -3.0 | x | x | x | x
C[C@H](NC(=O)N(C)C[C@@H]1OCc2ccccc2-c2c(n(C)c3ccccc23)C(=O)N([C@@H](C)CO)C[C@H]1C)c1ccccc1 | x | 2.4 | x | x | x | x
O=C(NC1CCCc2ccccc21)C1CCCN(S(=O)(=O)c2cnc[nH]2)C1 (stereo not drawn) | 7.3* | -9.9 | -12.4 | 11.5 | -0.2 | -2.4
COc1ccc(/C=C2\SC(=O)N(CC(=O)NNC(=O)c3ccccc3O)C2=O)cc1 | -2.2 | -1.3 | 11.4 | 44.1 | x | x
Cc1ccccc1NC(=O)CSc1nnc(-c2ccccn2)o1 | 0.7 | x | 2.8 | 29.5 | x | x
O=C(Cc1ccccc1)Nc1nnc(-c2cccs2)s1 | 9.4* | 1.0 | 4.5 | 7.5 | 5.3 | 0.4
N#C[C@@H]1[C@H](c2ccc(C#CC3CCCCC3)cc2)[C@H](CO)N1C(=O)c1cccc(F)c1 | x | -8.5 | x | x | x | x
Cc1ccc(NC(=O)Cn2nc(C(F)(F)F)c3c2CCC3)cc1 | 5.0* | -13.7 | 4.3 | 23.8 | 0.6 | -2.5
Cc1noc(C)c1NC(=O)NCC[C@@H]1CC[C@@H](NC(=O)c2ccncc2)[C@@H](CO)O1 | x | -15.1 | x | x | x | x
Cc1noc(C)c1NC(=O)N[C@H]1CC[C@@H](CC(=O)Nc2ccc(-c3ccccc3)cc2)O[C@H]1CO | x | -4.1 | x | x | x | x
CCOC(=O)CSc1nc2cc(C(=O)N3CCC(C(N)=O)CC3)ccc2c(=O)n1-c1ccccc1 | 9.0* | -1.4 | x | 41.1 | 0.8 | -0.7
CNC[C@H]1Oc2cc(C#Cc3ccccn3)ccc2S(=O)(=O)N([C@H](C)CO)C[C@H]1C | x | 12.5 | x | x | x | x
CCOc1ccc(NC(=S)NCCCn2ccnc2)cc1 | -4.3 | x | 13.8 | 7.2 | x | x
O=c1[nH]c(CSc2nnnn2-c2ccccc2)nc2ccccc12 | 9.8* | -4.8 | -5.8 | 37.1 | 1.4 | 0.8
CCOc1ccc2c(ccc(/C=C/c3cc(C)c4cccnc4c3O)[n+]2C)c1 | 39.8* | 65.3* | x | x | 55.7* | 58.9*
CCOc1ccccc1N(C(=O)c1snc(C(N)=O)c1N)C(C(=O)NCC1CCCO1)c1ccc2ncccc2c1 (stereo not drawn) | 21.3* | -7.7 | -0.3 | 14.1 | 28.5* | -1.0 | GFP quench dose=>67.5
